# Measured values: PubChem BioAssay (Tox21)
# Inconclusive results are not listed. The source made the active and inactive calls. Calls come from the whole dose curve.
# Target: Peroxisome proliferator-activated receptor delta (Homo sapiens) (UniProt Q03181)
# Assay: qHTS assay to identify small molecule agonists of the peroxisome proliferator-activated receptor delta (PPARd) signaling pathway (AID 743212)
# Conditions: HEK293H PPARd-UAS-bla, beta-lactamase FRET ratio, 17 h; series mostly up to 62.6 µM; activation: at the top concentration
# Text: U.S. Tox21 Program National Center for Advancing Translational Sciences [NCATS] NIH Chemical Genomics Center [NCGC] U.S. Environmental Protection Agency [EPA] National Institutes of Environmental Health Sciences [NIEHS] National Toxicology Program [NTP] U.S. Food and Drug Administration [FDA] Tox21 Assay Overview: The peroxisome proliferator-activated receptors (PPARs) are lipid-activated transcription factors of the nuclear receptor superfamily with three distinct subtypes namely PPAR alpha, PPAR delta (PPARd) and PPAR gamma. All these subtypes heterodimerizes with Retinoid X receptor (RXR) and have different physiological functions. […] To identify the compounds that activate PPAR-delta signaling, GeneBLAzer PPAR delta UAS-bla HEK293H cell line (Invitrogen, Carlsbad, CA, USA) containing a beta-lactamase reporter gene under the control of an Upstream Activator Sequence (UAS) was used to screen the Tox21 compound library.
# Tox21 Assay Protocol Summary: PPARd-bla cells were dispensed at 3000 cells/6uL/well in 1536-well black wall/clear bottom plates using a Multidrop Combi (Thermo Fisher Scientific, Waltham, MA) dispenser. After the assay plates were incubated at 37 C and 5% CO2 for 5 h, 23 nL of compounds dissolved in DMSO, positive controls or DMSO only was transferred to the assay plate by a Pintool station (Kalypsys, San Diego, CA). The assay plates were incubated at 37C for 17 h. After 1 uL of LiveBLAzerTM B/G FRET substrate was added using a Bioraptr Flying Reagent Dispenser (FRD) workstation (Beckman Coulter, Indianapolis, IN, USA), the plates were incubated at room temperature for 2 h, and fluorescence intensity was measured by an Envision plate reader (PerkinElmer, Shelton, CT).
# % is set by controls: 0 for no effect and ±100 for the full control effect.
# Peroxisome proliferator-activated receptor delta (Homo sapiens), sequence (Q03181 whole entry, looked up): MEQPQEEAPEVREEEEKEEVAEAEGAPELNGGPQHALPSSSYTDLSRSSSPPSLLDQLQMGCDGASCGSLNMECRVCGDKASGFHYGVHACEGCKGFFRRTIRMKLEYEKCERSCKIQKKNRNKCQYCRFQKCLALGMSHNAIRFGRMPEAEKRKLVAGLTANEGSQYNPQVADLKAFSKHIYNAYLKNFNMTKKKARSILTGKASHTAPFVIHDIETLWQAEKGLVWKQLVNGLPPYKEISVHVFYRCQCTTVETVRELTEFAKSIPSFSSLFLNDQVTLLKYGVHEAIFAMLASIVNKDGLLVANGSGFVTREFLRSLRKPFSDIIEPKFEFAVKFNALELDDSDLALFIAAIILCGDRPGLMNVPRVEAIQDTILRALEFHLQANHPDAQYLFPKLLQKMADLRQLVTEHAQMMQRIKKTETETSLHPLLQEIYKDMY
row,SMILES,activation
1,CCN(O)CC,0.359% (inactive)
2,CCCOCCC,-5.92% (inactive)
3,Cc1ccc([N+](=O)[O-])cc1Cl,-2.65% [at 81.1 µM] (inactive)
4,O=c1[nH]c(=O)n([C@H]2C[C@H](O)[C@@H](CO)O2)cc1C(F)(F)F,1.24% (inactive)
5,CC/C=C\CCOC(=O)C(C)C,-3.24% (inactive)
6,Cc1c[nH]c(=S)[nH]c1=O,-7.24% (inactive)
7,CC(=O)OC(C)OC(C)=O,1.07% [at 81.1 µM] (inactive)
8,CCN(CCCc1ccccc1)CCCc1ccccc1,-4.16% (inactive)
9,CC(C)=CCCC(C)CCOC=O (stereo not given),0.108% (inactive)
10,C=CC(C)(O)CC/C=C(\C)CCC=C(C)C (stereo not given),1.11% (inactive)
11,O=C1C=CC(=O)O1,-4.24% [at 81.1 µM] (inactive)
12,FC(F)(F)c1ccccc1,0.673% (inactive)
13,NC(=O)NS(=O)(=O)c1ccc(Cl)cc1,-4.45% (inactive)
14,CC(C)(C)c1cccc(O)c1,0.676% (inactive)
15,COc1ccc(S(=O)(=O)Nc2nnc(CC(C)C)s2)cc1,0.347% (inactive)
16,CCOc1ccc(OCC)c(Cl)c1,4.71% (inactive)
17,O=Cc1ccc(F)c(Br)c1,-1.11% (inactive)
18,O=C(O)CN(CCN(CC(=O)O)CC(=O)O)CCN(CC(=O)O)CC(=O)O,-0.213% [at 29.1 µM] (inactive)
19,CC1=CC(=O)CC(C)(C)C1=O,1.44% [at 81.1 µM] (inactive)
20,CC(C)(C)C1CCCCC1=O (stereo not given),-3.73% (inactive)

row,SMILES,activation
1,Cc1cc(NS(=O)(=O)c2ccc(N)cc2)nc(C)n1,-1.63% (inactive)
2,CN1[C@@H]2CC[C@H]1CC(OC(=O)c1c[nH]c3ccccc13)C2 (stereo not given in full),0.81% (inactive)
3,C=CCCC=C,3.37% [at 81.1 µM] (inactive)
4,C[C@@H](N)C(=O)O,-1.82% (inactive)
5,CC(C)OC(C)C,-2.43% [at 81.1 µM] (inactive)
6,COc1ccccc1N1CCN(CCCNc2cc(=O)n(C)c(=O)n2C)CC1,-3.43% (inactive)
7,CC(CNC1CCCCC1)OC(=O)c1ccccc1 (stereo not given),-0.021% (inactive)
8,CCOC(=O)COc1ccc2c(c1)CC(NCC(O)c1cccc(Cl)c1)CC2 (stereo not given),1.02% (inactive)
9,CCCC(CCC)(C(=O)OCC)C(=O)OCC,2.96% (inactive)
10,O=C(CCCl)NCc1ccccc1,-3.64% (inactive)
11,NCCC(O)(P(=O)(O)O)P(=O)(O)O,-2.94% (inactive)
12,O=C1N(c2ccccc2)c2ccccc2C1(Cc1ccncc1)Cc1ccncc1,3.21% (inactive)
13,Cc1nnc(SCC2=C(C(=O)O)N3C(=O)[C@@H](NC(=O)Cn4cnnn4)[C@H]3SC2)s1,2.49% (inactive)
14,NS(=O)(=O)c1cc(-c2nn[nH]n2)c(NCc2cccs2)cc1Cl,1.69% (inactive)
15,COc1cc(C)ccc1C(C)C,3.7% (inactive)
16,CCCCNCCCC,1.83% (inactive)
17,CC1(C)C(=O)N(Cl)C(=O)N1Br,4.47% (inactive)
18,CN1CCN(C2=Nc3cc(F)ccc3Cc3ccccc32)CC1,-0.156% (inactive)
19,COC(=O)c1ccc2cc(C(=O)OC)ccc2c1,7.57% [at 29.1 µM] (inactive)
20,Cc1c(-c2ccccc2)oc2c(C(=O)OCCN3CCCCC3)cccc2c1=O,2.86% (inactive)
